The source of these data is PubChem BioAssay AID2284118 (EPA ToxCast).

Activity calls are given as the source filed them. Rule for the calls: active = hit-call score of the fitted dose curve at least 0.9, where 1 is the maximum; inactive = score below 0.9.

Sequence of human AMPKalpha1 CAMK Kinase, PRKAA1 (gene 5562) (Q13131 whole entry, looked up): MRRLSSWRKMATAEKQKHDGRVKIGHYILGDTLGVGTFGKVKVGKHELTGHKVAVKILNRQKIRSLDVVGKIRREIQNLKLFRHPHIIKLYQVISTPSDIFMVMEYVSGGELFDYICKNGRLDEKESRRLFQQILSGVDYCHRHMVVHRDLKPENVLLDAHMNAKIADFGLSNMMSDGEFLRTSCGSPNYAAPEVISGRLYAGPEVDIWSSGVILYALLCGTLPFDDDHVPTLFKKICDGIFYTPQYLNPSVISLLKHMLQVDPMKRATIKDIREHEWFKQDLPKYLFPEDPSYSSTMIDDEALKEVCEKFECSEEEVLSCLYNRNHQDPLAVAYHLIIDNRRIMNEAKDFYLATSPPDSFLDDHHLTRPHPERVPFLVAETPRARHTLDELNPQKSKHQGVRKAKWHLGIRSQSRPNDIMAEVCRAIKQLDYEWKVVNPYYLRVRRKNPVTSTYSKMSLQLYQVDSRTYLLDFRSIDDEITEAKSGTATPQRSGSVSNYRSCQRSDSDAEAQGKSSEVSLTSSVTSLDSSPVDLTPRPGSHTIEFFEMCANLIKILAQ

The test concerns the target human AMPKalpha1 CAMK Kinase, PRKAA1 (gene 5562) (UniProt Q13131). The test can be described thus: ERF_KP_ENZ_hPRKAA1: Eurofins (ERF) Enzymatic Radiometric [10 uM ATP] KinaseProfiler LeadHunter Assay for human AMPKalpha1 CAMK Kinase. Here is the method: ERF_KP_ENZ_hPRKAA1 is a biochemical, single-readout assay that uses extracted gene-proteins in a cell-free assay. Measurements were taken 0.66 hour after chemical dosing in a 96-well plate. See AMPKalpha1 Human CAMK Kinase Enzymatic Radiometric Assay [10 uM ATP], KinaseProfiler.ERF_KP_ENZ_hPRKAA1 is an assay component calculated from the ERF_KP_ENZ_hPRKAA1 assay. It is designed to measure enzyme activity using a type of enzyme reporter as detected by scintillation counting with radiometry technology.Data from the assay component ERF_KP_ENZ_hPRKAA1 was analyzed at the assay endpoint, ERF_KP_ENZ_hPRKAA1, in the positive analysis fitting direction relative to DMSO as the negative control and baseline of activity. Using a type of enzyme reporter, loss-of-signal activity can be used to understand changes in enzymatic activity as they relate to gene PRKAA1. To generalize the intended target to other relatable targets, this assay endpoint is annotated to the kinase intended target family, where the subfamily is serine/threonine kinase.
AMPK (a1, b1, g1) (h) is incubated with 8 mM MOPS pH 7.0, 0.2 mM EDTA, 200 uM AMP, 100 uM […], 10 mM MgAcetate and [gamma-33P]-ATP (specific activity and concentration as required). The reaction is initiated by the addition of the Mg/ATP mix. […]
Turning to `O=C(/C=C/c1ccc(O)cc1)CC(=O)/C=C/c1ccc(O)cc1`, the AC50 is 0.298 nM (active).

In general, AC50 refers to the concentration at which the activity in the assay is half-maximal.
